# Screens: PubChem, several laboratories
# An excerpt weighted towards active compounds, which were near 4.5% of everything screened.
# Beta apoptosis – blocks beta cell apoptosis; INS-1E cytokine-induced death, ATP luminescence, 48 h; percent of positive-control rescue, neutral wells zero; protection from apoptosis, % (test concentration not listed); 300,000 compounds, 0.8% hits;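 active means Every replicate reaches about 75%, or at least half do and their mean reaches it too, limit read from the data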;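 further: 0% = cytokine-treated negative control wells and 100% = positive control rescue; higher means more ATP so stronger rescue from cytokine killing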
# 697 NFkB inh – lowers PMA/ionomycin-induced NF-kB signal in 697 B cells; 697 B-cell NF-kB luciferase reporter, 16 h; inhibition, % at 4 µM; 330,000 compounds, 0.33% hits; in the data active means inhibition above about 35%
# CSC inhib – blocks cancer stem cells; cancer stem cell-like cells viability, luminescence; inhibition, % at 7.5 µM; 300,000 compounds, 1.1% hits; AID 2717; in the data active means inhibition above about 75%; tested in HMLE shEcad cells
# Mdm2-MdmX inh – disrupts the human Mdm2-MdmX interaction. O15151+Q00987. SaOS-2 split-luciferase Mdm2/MdmX complementation, luminescence. inhibition, % at 8 µM. 330,000 compounds, 3% hits. AID 485346;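 active means inhibition of at least 50% at 8 µM in the primary screen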
# Target sequence (O15151 whole entry, looked up): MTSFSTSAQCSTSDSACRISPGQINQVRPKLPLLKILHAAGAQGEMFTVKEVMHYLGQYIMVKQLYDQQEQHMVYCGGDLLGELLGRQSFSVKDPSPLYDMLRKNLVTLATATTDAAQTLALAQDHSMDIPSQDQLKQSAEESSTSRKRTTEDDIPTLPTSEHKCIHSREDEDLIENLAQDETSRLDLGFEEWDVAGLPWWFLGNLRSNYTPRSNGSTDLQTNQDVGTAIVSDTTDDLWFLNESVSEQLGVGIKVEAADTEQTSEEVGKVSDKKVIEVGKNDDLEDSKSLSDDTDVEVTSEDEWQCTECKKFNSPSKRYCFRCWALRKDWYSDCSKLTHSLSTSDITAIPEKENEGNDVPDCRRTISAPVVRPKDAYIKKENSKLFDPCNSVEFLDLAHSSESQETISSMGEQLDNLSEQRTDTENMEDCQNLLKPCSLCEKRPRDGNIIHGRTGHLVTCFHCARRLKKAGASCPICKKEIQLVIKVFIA
# Target sequence (Q00987 whole entry, looked up): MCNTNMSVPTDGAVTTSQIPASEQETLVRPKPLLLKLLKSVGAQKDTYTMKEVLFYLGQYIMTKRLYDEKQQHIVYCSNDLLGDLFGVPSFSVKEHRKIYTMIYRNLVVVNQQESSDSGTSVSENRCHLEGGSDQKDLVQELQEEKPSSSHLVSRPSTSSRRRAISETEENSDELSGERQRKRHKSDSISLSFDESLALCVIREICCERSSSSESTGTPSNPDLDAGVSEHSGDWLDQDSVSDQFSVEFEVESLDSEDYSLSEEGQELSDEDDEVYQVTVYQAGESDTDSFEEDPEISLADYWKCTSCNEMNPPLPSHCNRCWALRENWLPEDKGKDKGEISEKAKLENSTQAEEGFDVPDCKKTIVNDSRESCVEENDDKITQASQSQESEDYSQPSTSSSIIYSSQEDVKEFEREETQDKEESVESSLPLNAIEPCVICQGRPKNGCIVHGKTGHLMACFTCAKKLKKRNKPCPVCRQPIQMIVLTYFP
# Gli-Sufu block – blocks Gli-Sufu signaling in a luciferase reporter. Sufu-KO-LIGHT fibroblasts, Gli luciferase reporter luminescence. inhibition, % at 5 µM. 340,000 compounds, 0.74% hits. AID 588413;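 active means inhibition above about 55%, limit read from the data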;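 further: 0% = DMSO-treated cells and 100% = wells with medium but no cells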
# Jurkat NFkB inh – inhibitors of the PMA/ionomycin-induced NF-kB reporter in Jurkat cells; 330,000 compounds, 0.53% hits; inhibition, % at 4 µM; AID 435003; PMA/ionomycin-induced NF-kB luciferase reporter, luminescence; in the data active means inhibition above about 50%
# Starred values were filed as active, the others as inactive; . = not tested or not shown.
SMILES,Beta apoptosis,697 NFkB inh,CSC inhib,Mdm2-MdmX inh,Gli-Sufu block,Jurkat NFkB inh
CN(C)c1nc(Cl)nc2c1nc(Cl)n2C1CCCCO1 (centres undefined),.,.,.,.,-7,.
CCCCCCSc1ccc([C@H]2N[C@@](C)(C(=O)OC)[C@H]3C(=O)N(CC)C(=O)[C@@H]23)cc1,33,0,78*,3,7,10
COc1ccc2c3n(nc2c1)CCN=C3c1ccc(Cl)cc1,-9,-29,-4,-18,9,4
CCC(NS(=O)(=O)c1ccc2c(c1)Cc1cc(S(=O)(=O)NC(CC)C(=O)O)ccc1-2)C(=O)O (centres undefined),-2,-4,-1,-10,8,-12
COc1ccc(NC(=O)C2CCCCN2S(=O)(=O)c2ccccc2)cc1S(=O)(=O)N1CCOCC1 (centres undefined),.,.,.,.,2,.
CCOC(=O)CC1(NC(=O)C2CCC(=O)N(Cc3ccccc3F)C2)CCCCC1 (centres undefined),-5,-23,8,-9,2,-22
CCC(C)Oc1ccc(/C=C/c2[nH]c(=O)[nH]c(=O)c2[N+](=O)[O-])cc1OC (centres undefined),.,8,2,11,-6,-1
S=C(NN=Cc1ccccn1)N(Cc1ccccn1)Cc1ccccn1,.,.,.,.,82*,.
Cc1cc(N2CCN(C)CC2)nc2ccc(NC(=S)NCCC(C)C)cc12,0,-88,83*,39,8,-80
O=C(Oc1coc(CSc2nnc(NC(=O)c3cccs3)s2)cc1=O)c1ccccc1,0,2,86*,6,-3,-6
O=C(NCCCSc1ccccc1)c1cc(Br)ccc1O,-10,9,80*,38,-2,2
C[C@H]1O[C@H](O[C@H]2[C@H](O[C@@H]3CC[C@@]4(C)C(CC[C@]5(C)C4CC=C4[C@@H]6CC(C)(C)CC[C@]6(C(=O)O[C@@H]6O[C@H](CO)[C@@H](O)[C@H](O)[C@H]6O)CC[C@]45C)C3(C)C)O[C@H](C(=O)O)[C@@H](O)[C@@H]2O)[C@@H](O)[C@@H](O)[C@@H]1O (some centres undefined),-1,9,9,10,2,4
O=C(O)c1ccc(Cl)c(S(=O)(=O)N(Cc2ccccc2)c2ccc(F)cc2)c1,3,8,96*,-5,-4,-4
CCCCC[n+]1ccn(C2=C([O-])c3ccccc3C(=O)/C2=N\S(=O)(=O)c2ccccc2)c1,90*,24,-10,18,-13,-2
CC(OC(=O)CC1CC2CCC1C2)C(=O)Nc1cccc(S(=O)(=O)N2CCOCC2)c1 (centres undefined),1,10,-2,12,-9,-5
COc1ccc(NC(=O)CN(C)C(=O)Cc2c(C)nc3ccccc3c2C)cc1,2,-52,-16,8,-6,16
O=C(Nc1ccc(Nc2ccccc2)cc1)Nc1ccccc1Cl,10,-82,100*,-83,-46,-55
CCOc1ccc(C(=O)c2cc([N+](=O)[O-])ccc2N2CCOCC2)cc1,79*,.,58,.,53,.
O=C(CNC(=O)N1CC(=O)Nc2ccccc21)Nc1ccc(F)c(Cl)c1,-7,-29,-10,2,-27,-8
Cc1cc(C)c2c(N)c3cccc(C)c3nc2n1,98*,.,-4,.,-12,.
CC1CN(c2ccc([N+](=O)[O-])c(NCCOc3ccc(Cl)cc3)c2)CC(C)N1 (centres undefined),-1,2,108*,30,23,8
CN(C)c1ccc(/C=C(\Cl)c2nc3ccccc3s2)cc1,4,.,92*,.,19,.
CC(=O)N1CCc2cc(S(=O)(=O)NCCC3=CCCCC3)ccc21,87*,-23,.,20,41,25
Cc1ccc(NC(=S)NC(=O)c2ccc(F)cc2)cc1S(=O)(=O)Nc1ccccc1Cl,0,7,79*,46,-1,21
CN(C(=O)CC1C(=O)NCCN1Cc1cccc(C(F)(F)F)c1)C1CCOCC1 (centres undefined),-6,5,-3,10,1,8
SMILES,Beta apoptosis,697 NFkB inh,CSC inhib,Mdm2-MdmX inh,Gli-Sufu block,Jurkat NFkB inh
Cc1nc(C(F)(F)F)c(C(=O)N/N=C(\N)c2ccccn2)s1,77*,3,10,35,-6,23
CCCCCCOc1ccc(OC(=O)c2ccncc2)cc1,4,-191,95*,22,49,0
C=C1CCN([C@@H](CC(C)C)C(=O)Nc2nc3ccc(Cl)cc3s2)S(=O)(=O)c2ccccc21,1,20,102*,28,20,-6
Cc1ccc(NC(=O)CN(c2ccc(Cl)cc2)S(=O)(=O)c2cc([N+](=O)[O-])ccc2Cl)c(C)c1,25,16,45,36,8,7
COc1ccccc1N(C(=O)CNC(=O)c1ccco1)C(C(=O)NCC1CCCO1)c1ccccc1 (centres undefined),-5,0,-6,16,5,4
C=CCOc1cccc(/C=C2\C(=O)N(Cc3ccc(C)cc3)C(C)=C2C(=O)OC)c1,12,19,85*,-24,2,-4
CCCCn1c(N)c(N(CC(C)C)C(=O)c2ccc(S(=O)(=O)N3CCCCCC3)cc2)c(=O)[nH]c1=O,-1,22,.,5,35,13
